Binding signal data for 110 sequences are collected here from publication PMC5836133, “The intracellular immune receptor Rx1 regulates the DNA-binding activity of a Golden2-like transcription factor”.

Whole data set: some 16,000 sequences, median “e-score” near -0.044, cut for the highest 2% near 0.38. For the sample, the highest values were picked, then their nearest neighbours and some sequences at random.

In the experiment the target is T1, GST-NbGlk1(82-244) (Nicotiana benthamiana).
T1 chain: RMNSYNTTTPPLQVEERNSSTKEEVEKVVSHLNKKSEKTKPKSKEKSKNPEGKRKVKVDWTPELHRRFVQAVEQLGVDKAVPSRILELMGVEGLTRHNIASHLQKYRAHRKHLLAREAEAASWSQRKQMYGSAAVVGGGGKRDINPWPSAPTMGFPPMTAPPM
Nature of the experiment: protein-binding microarray; NbGlk1 is a Golden2-like transcription factor of Nicotiana benthamiana; high values mean tight binding. The settings on record: protein: recombinant; tags: GST (pTH6838); dsDNA, one strand shown.
As to AATATCTG, the binding signal stood at 0.423 ± 0.0344 E-score.

On to AGAATCAG, for which the binding signal worked out at 0.39 ± 0.0152 E-score.

For CAATCGCG, the binding signal stood at 0.2571 ± 0.00241 E-score.

As to ATATGCAC, the binding signal was determined as 0.266 ± 0.0704 E-score.

With ACAAAAAT, the binding signal came out at 0.238 ± 0.045 E-score.

On to ATTGCAAA, for which the binding signal was 0.212 ± 0.0169 E-score.

For the sequence CAAATTAC, the binding signal amounted to 0.275 ± 0.0131 E-score.

Regarding AATCCGAT, the binding signal turned out to be 0.432 ± 0.00878 E-score.

For ATCTGATC, the binding signal stood at 0.329 ± 0.0755 E-score.

For CAATATCC, the binding signal worked out at 0.337 ± 0.0344 E-score.

For the sequence AGATCCCT, the binding signal came out at 0.298 ± 0.00953 E-score.

Turning to ATCGATTA, the binding signal was determined as 0.207 ± 0.0952 E-score.

On to AATCGCCT, for which the binding signal is 0.225 ± 0.129 E-score.

Regarding ACAATCTG, the binding signal came out at 0.404 ± 0.0106 E-score.

In the case of AGAGAGAT, the binding signal is 0.241 ± 0.0533 E-score.

For ATCCGTTA, the binding signal is 0.315 ± 0.0322 E-score.

As for ACTCGTAA, the binding signal turned out to be 0.247 ± 0.062 E-score.

AATCCCGT: the binding signal is 0.366 ± 0.0273 E-score.

On to ATAAATCC, for which the binding signal amounted to 0.244 ± 0.0187 E-score.

Regarding ATCTTGTG, the binding signal was determined as 0.318 ± 0.0738 E-score.

Take ATAATCAC: the binding signal was found to be 0.214 ± 0.0373 E-score.

In the case of ATTATAAG, the binding signal came to 0.253 ± 0.0219 E-score.

ATATAATC: the binding signal was 0.297 ± 0.00596 E-score.

Turning to CAAATCAG, the binding signal was 0.268 ± 0.0183 E-score.

ATAGATTG: the binding signal amounted to 0.327 ± 0.0261 E-score.

In the case of ATTGCGTC, the binding signal turned out to be 0.2709 ± 0.000439 E-score.

In the case of AATCCAGC, the binding signal came to 0.364 ± 0.00724 E-score.

With ACGTATCG, the binding signal was 0.2234 ± 0.00122 E-score.

As for CAAATCTC, the binding signal was 0.426 ± 0.0426 E-score.

For ATTTTACG, the binding signal was 0.213 ± 0.082 E-score.

With AATCTGGT, the binding signal was 0.443 ± 0.0103 E-score.

On to AATCTTCC, for which the binding signal was 0.361 ± 0.0433 E-score.

On to AATCTTCA, for which the binding signal came to 0.388 ± 0.01 E-score.

For the sequence AAAATCAC, the binding signal stood at 0.36 ± 0.0307 E-score.

Take AGGGGAAT: the binding signal came out at 0.32 ± 0.0496 E-score.

For AACGATAT, the binding signal was 0.29 ± 0.015 E-score.

On to AGAATATG, for which the binding signal is 0.253 ± 0.0505 E-score.

As for ACAATCCT, the binding signal is 0.302 ± 0.0343 E-score.

Regarding ATTTCGAA, the binding signal came to 0.316 ± 0.0613 E-score.

For AATCCCCC, the binding signal worked out at 0.215 ± 0.101 E-score.

In the case of ATCTGTAA, the binding signal worked out at 0.331 ± 0.0244 E-score.

On to AAATCGGT, for which the binding signal was found to be 0.325 ± 0.0221 E-score.

As for AGATCTCC, the binding signal is 0.441 ± 0.0151 E-score.

Consider AATCTCTG, for which the binding signal was 0.3738 ± 0.00333 E-score.

Consider AATATCCT, for which the binding signal was 0.389 ± 0.005 E-score.

Turning to AATCCCGC, the binding signal turned out to be 0.335 ± 0.0716 E-score.

With AATATCTA, the binding signal turned out to be 0.402 ± 0.018 E-score.

Consider ATAAGATA, for which the binding signal stood at 0.301 ± 0.0184 E-score.

As for AATGATTC, the binding signal amounted to 0.22 ± 0.0193 E-score.

In the case of ATCTGGAA, the binding signal stood at 0.351 ± 0.0575 E-score.

For the sequence AAGGGGAT, the binding signal amounted to 0.203 ± 0.0242 E-score.

For AATCTGCC, the binding signal came to 0.34 ± 0.133 E-score.

For the sequence AAAGATTC, the binding signal came out at 0.401 ± 0.00855 E-score.

As for ATAGAGAT, the binding signal was determined as 0.276 ± 0.0241 E-score.

As for AGAATATA, the binding signal amounted to 0.267 ± 0.0326 E-score.

Consider ACGATTCC, for which the binding signal is 0.4 ± 0.0168 E-score.

In the case of AAAGATCC, the binding signal came to 0.292 ± 0.0246 E-score.

Regarding AGCGATTC, the binding signal was found to be 0.253 ± 0.0595 E-score.

With AGGGAATC, the binding signal stood at 0.477 ± 0.0128 E-score.

As to ATTGCATG, the binding signal was 0.221 ± 0.0421 E-score.

Take ATATCCTG: the binding signal worked out at 0.373 ± 0.0434 E-score.

On to ATAAGATC, for which the binding signal turned out to be 0.33 ± 0.000581 E-score.

As for ATCTAGAC, the binding signal stood at 0.287 ± 0.00928 E-score.

For the sequence CAATCTAG, the binding signal stood at 0.3742 ± 0.000815 E-score.

On to AAGATTCA, for which the binding signal was found to be 0.205 ± 0.0308 E-score.

As for ATCTGCGC, the binding signal amounted to 0.317 ± 0.0626 E-score.

For AAATCCAT, the binding signal turned out to be 0.422 ± 0.0113 E-score.

ATGATTCC: the binding signal was determined as 0.306 ± 0.0505 E-score.

As to ATATTAGA, the binding signal worked out at 0.212 ± 0.0145 E-score.

With AGATTCCT, the binding signal came out at 0.4552 ± 0.00311 E-score.

As for AAATTCGG, the binding signal worked out at 0.227 ± 0.0723 E-score.

For ACGATATC, the binding signal turned out to be 0.444 ± 0.0119 E-score.

With AAATATTA, the binding signal amounted to 0.313 ± 0.0186 E-score.

Consider AAATCCGG, for which the binding signal came to 0.441 ± 0.0267 E-score.

Regarding ACCGGATA, the binding signal was determined as 0.262 ± 0.0765 E-score.

Turning to ACAGAAAT, the binding signal came to 0.248 ± 0.0234 E-score.

In the case of AATCCCGA, the binding signal was 0.358 ± 0.0612 E-score.

Consider AATCCATA, for which the binding signal was determined as 0.3787 ± 0.000904 E-score.

In the case of AATCTTTA, the binding signal stood at 0.352 ± 0.0119 E-score.

In the case of ATTCCCCC, the binding signal stood at 0.37 ± 0.0231 E-score.

Turning to ACGAAATA, the binding signal is 0.246 ± 0.0511 E-score.

Turning to AGAATTTC, the binding signal was 0.267 ± 0.0165 E-score.

Consider ATAGAATC, for which the binding signal turned out to be 0.397 ± 0.032 E-score.

Turning to AATCTCAC, the binding signal turned out to be 0.394 ± 0.0342 E-score.

For the sequence AGGCAAAT, the binding signal came to 0.238 ± 0.00762 E-score.

For the sequence AGCAAATC, the binding signal was 0.4187 ± 0.000896 E-score.

As for AATCAAAC, the binding signal was 0.25 ± 0.0482 E-score.

Take CACAAATC: the binding signal came to 0.274 ± 0.0179 E-score.

As for ATCTTCCG, the binding signal was 0.316 ± 0.0643 E-score.

As for AATCGACG, the binding signal came out at 0.243 ± 0.0212 E-score.

As for AGAGAAAT, the binding signal stood at 0.241 ± 0.00888 E-score.

On to ATTTCTCA, for which the binding signal came to 0.248 ± 0.108 E-score.

Take AACAGATT: the binding signal is 0.426 ± 0.00502 E-score.

Turning to ACTAAATC, the binding signal was 0.213 ± 0.00269 E-score.

For AATCCGTG, the binding signal is 0.322 ± 0.0593 E-score.

As to AAGAATAT, the binding signal was determined as 0.331 ± 0.00702 E-score.

On to AAGAAATA, for which the binding signal amounted to 0.222 ± 0.0864 E-score.

For AATCTTAT, the binding signal turned out to be 0.377 ± 0.038 E-score.

Regarding AATTCCCC, the binding signal amounted to 0.225 ± 0.0402 E-score.

Consider ACACAATA, for which the binding signal came to 0.226 ± 0.0401 E-score.

Regarding AACCGGAT, the binding signal turned out to be 0.233 ± 0.0852 E-score.

As for AGGATTAT, the binding signal was 0.31 ± 0.0692 E-score.

Take ATGGATTG: the binding signal was found to be 0.21 ± 0.0605 E-score.

Regarding AGAAATCG, the binding signal came to 0.338 ± 0.0619 E-score.

With ACAATCCG, the binding signal was 0.334 ± 0.019 E-score.

For the sequence ATATCTCC, the binding signal came out at 0.388 ± 0.0404 E-score.

For ACGGATTA, the binding signal came to 0.312 ± 0.00583 E-score.

Take ATATATCC: the binding signal was 0.262 ± 0.0686 E-score.

As for AGATTATG, the binding signal was 0.35 ± 0.0249 E-score.

Take ATCCGCTG: the binding signal worked out at 0.261 ± 0.0225 E-score.
